Screening data (PubChem)
This is one part of a sample in which hits are shown more often than they occur.
PNC inhibitor = blocks assembly of the perinucleolar compartment; PC3M PTB-GFP, PNC prevalence imaging, 16 h; hits give low values; activity change (PNC), negative = inhibition, % at 10 µM; 140,000 tested, 3.1% active;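 active means readout at or below -70, meaning at least 70% loss of cells showing the perinucleolar compartment, a nuclear body marking cancer cells; inconclusive means readout between -30 and a set limit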;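 further: plate controls were DMSO wells for no effect and camptothecin positive control wells for full effect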
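PC3M cells stably expressing PTB-GFP, 750–1000 cells/well, treated 16 h at 37 °C with compound (23 nl of library stock), in duplicate. After paraformaldehyde fixation and Hoechst stain, imaged at 20x; PNC prevalence scored by image analysis.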
12-hLO inh = 12-hLO (ALOX12) enzyme inhibition; P18054; purified 12-hLO, xylenol orange hydroperoxide absorbance; Potency, µM (series often up to 57.1 µM), inactives show top-dose activity change, negative = inhibition, actives largely listed as inhibitors; 150,000 tested, 0.12% active; further: potency means the concentration at half of the fitted maximal effect; nearly all actives have a fitted effect of over 55% in size
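Xylenol orange chromogenic assay: hydroperoxide from 12hLO oxidises Fe(II), giving red-shifted Fe(III)-XO absorbance. Conditions: 150 nM enzyme, 40 uM arachidonic acid, 25 mM Hepes pH 7.0, 0.01% Triton X-100, 30 min, room temperature.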
IMPase cell inh = cell-permeable inhibitors of inositol monophosphatase (IMPase); 120,000 tested, under 10 active; CHO-M1 cells, IP1 accumulation, HTRF TR-FRET ratio; P97697; AID 901; inhibition (IP1 accumulation), % at 46.1 µM; active means well fitted curve in the direction sought with a large enough effect in the signal ratio, not every such curve was filed as active; inconclusive means small, poorly fitted or top-dose-only effect, or a change in a side signal; inactive means no such curve, though single readings can be large or run the other way; the % refers to the signal ratio;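 further: cells stimulated with carbachol in lithium chloride buffer; plate controls were DMSO basal wells for no effect and reference inhibitor wells for full effect; higher means more IMPase inhibition seen as more IP1 and lower FRET ratio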
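The IP-One HTRF competitive assay in carbachol-stimulated CHO-M1 cells quantifies cellular IP1. Compounds spanned up to 46 uM final, and activity is expressed as AC50 from concentration-response fits of the ratio and donor data.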
IMPase Li cell = cell-permeable IMPase inhibitors with lithium potentiation. CHO-M1 cells, IP1 TR-FRET (IP-One), carbachol + lithium. Potency, µM (top dose mostly 59.4 µM), inactives show top-dose activity, negative = IMPase inhibition, hits mostly inhibitors. 210,000 tested, 0.35% active;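 further: IP1 builds up when IMPase is blocked and the TR-FRET signal falls; potency means the concentration at half of the fitted maximal effect; plate controls were basal vehicle for no effect and high inhibitor control for full effect; nearly all actives have a fitted effect of over 50% in size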
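IP1 accumulation measured by competitive TR-FRET in lysed CHO-M1 cells after 30 min compound exposure at 37C, with a small lithium addition to potentiate weak responses. Hill-equation AC50 from ratio and donor-channel data.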
15-hLO-2 inh = inhibitors of human 15-lipoxygenase 2 (ALOX15B); O15296; purified 15hLO-2, xylenol orange hydroperoxide absorbance; Potency, µM (doses to about 57.1 µM), without a hit: at the highest dose activity change, negative = inhibition, hits mostly inhibitors; 110,000 tested, 0.56% active; further: potency means the concentration at half of the fitted maximal effect; nearly all actives have a fitted effect of over 60% in size
Target sequence (O15296 whole entry, looked up): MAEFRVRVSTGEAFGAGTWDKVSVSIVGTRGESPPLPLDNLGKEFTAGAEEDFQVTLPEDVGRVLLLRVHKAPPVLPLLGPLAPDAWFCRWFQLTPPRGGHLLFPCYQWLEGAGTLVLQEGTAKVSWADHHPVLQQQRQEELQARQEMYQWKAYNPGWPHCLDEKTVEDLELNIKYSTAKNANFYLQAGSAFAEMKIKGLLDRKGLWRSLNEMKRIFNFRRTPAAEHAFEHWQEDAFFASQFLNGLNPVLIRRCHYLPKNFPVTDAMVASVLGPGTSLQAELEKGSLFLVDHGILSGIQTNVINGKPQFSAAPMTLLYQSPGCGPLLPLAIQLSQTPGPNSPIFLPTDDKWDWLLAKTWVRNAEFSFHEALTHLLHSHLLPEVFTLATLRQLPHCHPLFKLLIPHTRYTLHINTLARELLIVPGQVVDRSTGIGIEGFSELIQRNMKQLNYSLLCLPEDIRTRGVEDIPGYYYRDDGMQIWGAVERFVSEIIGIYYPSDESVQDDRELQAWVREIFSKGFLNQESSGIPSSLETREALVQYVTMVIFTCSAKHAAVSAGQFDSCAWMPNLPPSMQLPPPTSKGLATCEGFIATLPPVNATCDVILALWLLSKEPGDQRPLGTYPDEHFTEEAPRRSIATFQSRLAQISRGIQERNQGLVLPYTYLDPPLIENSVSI
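Read-out: hydroperoxide product oxidises ferrous iron, measured as xylenol orange complex via the 573-to-405 nm absorbance ratio after 30 min. Reaction: 50 nM enzyme, 15 min compound preincubation, 45 uM arachidonic acid, 90 min RT, Hepes pH 7.5 with Triton X-100.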
The depositor's hits bear a star; [ ] = remark or other dose. Unless noted, the call rests on the fitted dose curve; in most records, active means well fitted curve in the direction sought with a large enough effect; inconclusive means small, poorly fitted or top-dose-only effect, or another doubt; inactive means no such curve, though single readings can be large; an effect the other way counts as inactive or inconclusive. Unless noted, on the % scale 0 is the no-effect control and ±100 the full control effect.

Results for Cc1cc(-c2ccccc2)nc(Oc2ccc(C(C)(C)C)cc2)c1S(C)(=O)=O ?
PNC inhibitor: 2.0; 12-hLO inh: -7.7%; IMPase cell inh: 9.2; IMPase Li cell: 3.7%[38.3 µM]; 15-hLO-2 inh: 11.0%

What do the screens show for `CN1CCN(c2ncc3nc(-c4cccs4)c(=O)n(CCc4ccccc4)c3n2)CC1`?
IMPase Li cell: 6.5%; 15-hLO-2 inh: -4.4%

Results for COc1ccc(S(=O)(=O)/N=C2/C=CC(=O)C(C)=C2C)cc1 ?
PNC inhibitor: -27.6; 12-hLO inh: -21.7%; IMPase cell inh: 4.5; IMPase Li cell: -11.1%[38.3 µM]; 15-hLO-2 inh: 12.6µM*

Results for COc1ccccc1CCNC(=O)c1cc(-c2ccncc2)nc2ccc(Br)cc12 ?
IMPase Li cell: -7.3%

Results for CCOC(=O)C(NC(=O)c1cccnc1)(Nc1cccc(C)n1)C(F)(F)F (stereo not given) ?
PNC inhibitor: 23.9; 12-hLO inh: 5.3%; IMPase cell inh: 4.6; IMPase Li cell: 15.1%[38.3 µM]; 15-hLO-2 inh: 1.5%

What do the screens show for `COc1ccc(CCC(=O)NC2=NCCS2)cc1OC`?
PNC inhibitor: -100.0*; 12-hLO inh: -3.1%; IMPase cell inh: 0.6; IMPase Li cell: -13.8%[38.3 µM]; 15-hLO-2 inh: 5.3%

What do the screens show for `Cc1cccc(N2CCN(C(=O)Cn3sc4nc(C)cc(C)c4c3=O)CC2C)c1` (stereo not given)?
PNC inhibitor: 17.4; 12-hLO inh: inconclusive; IMPase cell inh: 1.8; IMPase Li cell: 19.9%[38.3 µM]; 15-hLO-2 inh: 1µM*

Results for Cc1nn(CCC(=O)NNC(=S)NCC(C)C)c(C)c1Br ?
PNC inhibitor: -111.7*; 12-hLO inh: 2.5%; IMPase cell inh: 1.5; IMPase Li cell: 14.9%[38.3 µM]; 15-hLO-2 inh: -2.2%

What do the screens show for `COc1ccc(Cl)cc1C(=O)Nc1ccc2oc(-c3ccc(C(C)(C)C)cc3)nc2c1`?
IMPase cell inh: -12.2

Results for Cc1c(C(=O)Nc2ccccc2N2CCOCC2)sc2nc3n(c(=O)c12)CCC3 ?
PNC inhibitor: -126.9*; 12-hLO inh: -2.5%; IMPase cell inh: -6.5; IMPase Li cell: -1.9%[38.3 µM]; 15-hLO-2 inh: -6.5%

Results for CCC(C)NC(=O)C1c2cc(OC)c(OC)cc2C(=O)N(C)C1c1cccs1 (stereo not given) ?
PNC inhibitor: 9.9; 12-hLO inh: 0.3%; IMPase cell inh: -1.3; IMPase Li cell: -12.4%[38.3 µM]; 15-hLO-2 inh: 5.0%

Results for O=C(CS(=O)(=O)c1cn(Cc2ccc(Cl)cc2)c2ccccc12)N1CCCCC1 ?
PNC inhibitor: inconclusive; 12-hLO inh: -8.2%; IMPase cell inh: 1.6; IMPase Li cell: 28.2%[38.3 µM]; 15-hLO-2 inh: -6.0%

How did O=C(CCSc1ccc(Cl)cc1)NC1CCCCC1 do in these assays?
PNC inhibitor: -109.4*; 12-hLO inh: 5.6%; IMPase cell inh: 5.8; IMPase Li cell: -19.7%[38.3 µM]; 15-hLO-2 inh: -2.5%

Results for CCCCN(c1ccccc1)S(=O)(=O)c1ccc2c(c1)CCN2C(=O)CCC(=O)O ?
PNC inhibitor: -83.1*; 12-hLO inh: -1.7%; IMPase cell inh: 6.7; IMPase Li cell: 12.7%[38.3 µM]; 15-hLO-2 inh: -0.1%

How did O=C(O)c1cc(-c2ccc3c(c2)OCO3)nc2ccc(Br)cc12 do in these assays?
IMPase Li cell: 11.2µM*

Results for Cc1cc(C)cc(Oc2nc(-c3ccccc3)cc(C)c2S(C)(=O)=O)c1 ?
PNC inhibitor: -112.1*; 12-hLO inh: -1.0%; IMPase cell inh: -1.2; IMPase Li cell: 38.6%[38.3 µM]; 15-hLO-2 inh: 6.9%

How did COc1ccc(CC(=O)OCc2cc3cccc(C)c3[nH]c2=O)cc1 do in these assays?
PNC inhibitor: inconclusive; 12-hLO inh: -0.5%; IMPase cell inh: 0.0; IMPase Li cell: inconclusive; 15-hLO-2 inh: -4.3%

How did Cc1ccnc(SCc2cc(=O)c(OC(=O)c3ccc(S(=O)(=O)N(C)C)cc3)co2)n1 do in these assays?
PNC inhibitor: -108.8*; 12-hLO inh: -3.8%; IMPase cell inh: -9.3; IMPase Li cell: -3.3%

Results for CCCCC[C@H](O)/C=C/[C@H]1[C@H](O)CC(O)[C@@H]1C/C=C\CCCC(=O)O (stereo not given in full) ?
IMPase Li cell: -0.6%

How did O=C1CCCC2=C1C1(CCCC1)N=C(Nc1nc3ccccc3s1)N2 do in these assays?
PNC inhibitor: -116.6*; 12-hLO inh: -1.9%; IMPase cell inh: 2.6; IMPase Li cell: -23.8%[38.3 µM]; 15-hLO-2 inh: 21.5%

Results for CC(C)CCOc1ccc(Cn2c(=O)sc3ccccc32)cc1 ?
IMPase cell inh: -6.2

What do the screens show for `CCNC(=S)NS(=O)(=O)c1ccc(CC)cc1`?
PNC inhibitor: -2.8; 12-hLO inh: -9.1%; IMPase cell inh: 0.3; IMPase Li cell: 3.6%[38.3 µM]; 15-hLO-2 inh: -13.2%

Results for Cc1ccc(-c2cc(-c3ccc(C)o3)nc(N)c2C#N)cc1 ?
PNC inhibitor: 7.0; 12-hLO inh: 15.8µM*; IMPase cell inh: -3.4; IMPase Li cell: -5.3%[38.3 µM]; 15-hLO-2 inh: inconclusive

What do the screens show for `COc1ccccc1NC1=C(Cl)C(=O)N(c2ccccc2)C1=O`?
PNC inhibitor: -113.8*; 12-hLO inh: -9.5%; IMPase Li cell: -1.2%

How did C/C(=N/NS(C)(=O)=O)c1ccc2ccccc2c1 do in these assays?
PNC inhibitor: -102.5*; 12-hLO inh: 0.9%; IMPase cell inh: -0.2; IMPase Li cell: -4.2%[38.3 µM]; 15-hLO-2 inh: -11.6%

Results for CCN1CCN(C(=O)C2c3cc(OC)c(OC)cc3C(=O)N(C)C2c2ccc(SC)cc2)CC1 (stereo not given) ?
PNC inhibitor: -100.0*; 12-hLO inh: 3.1%; IMPase cell inh: 13.1; IMPase Li cell: 6.4%

How did COC(=O)c1ccc(C2/C(=C(/O)c3ccc(OC(C)C)cc3)C(=O)C(=O)N2c2cc(C)on2)cc1 (stereo not given) do in these assays?
PNC inhibitor: -13.5; 12-hLO inh: 3.8%; IMPase cell inh: -15.4; IMPase Li cell: 10µM*; 15-hLO-2 inh: 0.4%

Results for Cn1cc(CNC(=O)c2cc(-c3ccccc3)nc3ccc(Br)cc23)cn1 ?
PNC inhibitor: 10.8; 12-hLO inh: -1.4%; IMPase Li cell: 11.2µM*

What do the screens show for `COc1ccc(OCc2cccc(C(=O)NN)c2)cc1`?
PNC inhibitor: inconclusive; 12-hLO inh: 0.7%; IMPase Li cell: -1.5%

Results for CC(=O)N1CCc2c(sc3c2c(=O)n(-c2ccccc2)c(=O)n3Cc2ccccc2Cl)C1 ?
PNC inhibitor: -114.3*; 12-hLO inh: -1.1%; IMPase Li cell: 5.9%

What do the screens show for `COc1ccc(CCNC(=S)Nc2cccc(C)c2C)cc1`?
PNC inhibitor: -25.2; 12-hLO inh: inconclusive; IMPase cell inh: 8.5; IMPase Li cell: 10.4%[38.3 µM]; 15-hLO-2 inh: 25.1µM*

What do the screens show for `O=C(O)c1cc(-c2cccc(Cl)c2)nc2nc(N3CCCCC3)sc12`?
PNC inhibitor: -86.2*; 12-hLO inh: -4.2%; IMPase Li cell: inconclusive

How did CN1CCN(C(CNS(=O)(=O)c2ccc(Cl)cc2)c2cccnc2)CC1 (stereo not given) do in these assays?
PNC inhibitor: -100.0*; 12-hLO inh: 3.2%; IMPase cell inh: 0.8; IMPase Li cell: 1.4%
